Data as given in PubChem BioAssay.

Assay: osmotic lysis modulators in infected erythrocytes, primary screen, PSAC antagonist project, cell-based, P. falciparum Indochina, OD700, 3 h (AID 1156)
Conditions: higher = more signal, called active from +8 up or from −8 down

z-score, inactive:
[N-]=[N+]=NCc1ccccc1C[C@@]1(C(=O)N2CCCCC2)N=C(c2ccc(OCCCO)cc2)O[C@@H]1c1ccccc1CN=[N+]=[N-] 3.4
O=C1C2C=CC(C(O)c3ccc(I)cc3)N(Nc3ccccc3)C2C(=O)N1c1ccccc1 (stereo not drawn) -0.166
CC(C)C(=C=CC[C@@H](O)c1cccc(OCCO)c1)C[C@@H](O)c1ccccn1 0.489
COC(=O)[C@@]1(Cc2ccccc2CN=[N+]=[N-])N=C(c2ccc(OCCCO)cc2)O[C@H]1c1ccccc1 0.882
CCOC(=O)C[C@H]1[C@H](OC(=O)c2cc3ccccc3oc2=O)[C@@H](NC(=O)c2ccc3ccccc3c2)c2cc(OCCCO)ccc2N1C(=O)Cc1ccc(OC)cc1 0.703
COC(=O)[C@@]1(Cc2ccc(OC)cc2)[C@H]2c3cc(C(=O)N4CCCC4)n(Cc4cc(C)n(C)n4)c3C[C@H]2CN1C(=O)c1ccccc1 0.63
C=C(CCCC)C(=O)CC[C@H](OC(C)=O)c1ccc(OCCO)cc1 1.61
COc1ccc(C(=O)Nc2cccc(CN3C(=O)[C@]4(O[C@H](CCn5cc([C@H](O)c6ccccc6)nn5)[C@@H]([Si](C)(C)c5ccc(OC)cc5)[C@@H]4C)c4ccccc43)c2)cc1 1.82
COCCOC(=O)N1C(=O)[C@@]2(c3cc(C#CC4=CCCCC4)ccc31)[C@H](C(=O)N1CCCCCCC1)[C@H]1C(=O)O[C@H](c3ccccc3)[C@H](c3ccccc3)N1[C@@H]2c1ccc(OCCO)cc1 -0.26
C=C(CCCC)/C(=C/C[C@H](OC(C)=O)c1ccc(OCCO)cc1)c1cc(C(=O)OC)ccc1OC 2.3
COc1ccc([Si](C)(C)[C@H]2[C@H](CC(=O)N3CCC[C@H]3CO)O[C@@]3(C(=O)N(Cc4ccc(N5CCC5=O)cc4)c4ccccc43)[C@@H]2C)cc1 0.171
[N-]=[N+]=NCc1ccccc1[C@@H]1OC(c2ccc(OCCCO)cc2)=N[C@]1(Cc1ccccc1N=[N+]=[N-])C(=O)NCCN1CCOCC1 1.46
O=C1C[C@@](C(=O)NCC(F)(F)F)(c2ccc([N+](=O)[O-])cc2)[C@@H](c2ccc(CO)cc2)N1CC12CC3CC(CC(C3)C1)C2 2.97
